# Bioassay records from PubChem BioAssay.
# A selection: hits, their analogues and other compounds. The true share with any hit is near 11%.
# IMPase inh = IMPase inhibition in cells; P97697; CHO-M1 cells, IP1 accumulation, HTRF TR-FRET ratio; inhibition (IP1 accumulation), % at 46.1 µM; 120,000 tested, under 10 active; AID 901; active = well fitted curve in the direction sought with a large enough effect in the signal ratio, not every such curve was filed as active; inconclusive = small, poorly fitted or top-dose-only effect, or a change in a side signal; inactive = no such curve, though single readings can be large or run the other way; the % refers to the signal ratio;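 also: cells stimulated with carbachol in lithium chloride buffer; plate controls were DMSO basal wells for no effect and reference inhibitor wells for full effect; higher means more IMPase inhibition seen as more IP1 and lower FRET ratio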
#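 Cellular IMPase inhibition is scored as a rise in cytosolic IP1, detected by competitive TR-FRET between d2-labelled IP1 and a europium anti-IP1 antibody. M1-expressing CHO cells were stimulated with carbachol for 30 min at 37C, with lithium (50 mM LiCl) present in the buffer.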
# PNC assembly inh = perinucleolar compartment assembly inhibition. PC3M PTB-GFP, PNC prevalence imaging, 16 h; active compounds read low. activity change (PNC), negative = inhibition, % at 10 µM. 140,000 tested, 3.1% active;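 active = readout at or below -70, meaning at least 70% loss of cells showing the perinucleolar compartment, a nuclear body marking cancer cells; inconclusive = readout between -30 and a set limit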;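 also: plate controls were DMSO wells for no effect and camptothecin positive control wells for full effect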
#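 PC3M cells stably expressing PTB-GFP, 750–1000 cells/well, treated 16 h at 37 °C with compound (23 nl of library stock), in duplicate. After paraformaldehyde fixation and Hoechst stain, imaged at 20x; PNC prevalence scored by image analysis.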
# HPGD inh = HPGD (human) dehydrogenase inhibition; purified HPGD, NADH fluorescence kinetic, PGE2 substrate; Potency, µM, inactives show at the top dose activity change, negative = inhibition, hits mostly inhibitors; 150,000 tested, 4.3% active; AID 894; also: potency is read from the fitted curve at half-maximal effect
#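 NADH formation kinetics: reaction with 30 uM PGE2 and 1 mM NAD+ (final), 20 nM enzyme, Tris-HCl pH 8 with Tween 20, after 15 min compound preincubation at room temperature. Fluorescence change, last versus first of five reads.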
# IMPase Li cell = IMPase inhibition in cells with lithium potentiation. CHO-M1 cells, IP1 TR-FRET (IP-One), carbachol + lithium. Potency, µM (titrated, usually from 59.4 µM), inactives show top-dose activity, negative = IMPase inhibition, hits mostly inhibitors. 210,000 tested, 0.35% active; active = well fitted curve in the direction sought with a large enough effect; inconclusive = small, poorly fitted or top-dose-only effect, or another doubt; inactive = no such curve, though single readings can be large; an effect the other way counts as inactive or inconclusive;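 also: IP1 builds up when IMPase is blocked and the TR-FRET signal falls; potency is read from the fitted curve at half-maximal effect; plate controls were basal vehicle for no effect and high inhibitor control for full effect; nearly all actives have a fitted effect of over 50% in size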
#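 CHO-M1, 2000 cells/well, 16–30 h culture; cpd + low Li+, 30 min 37C; lysis with d2-IP1/Eu-anti-IP1 Ab, 10 min RT; TR-FRET 665/620 ratio and 620 channel; AC50 via Hill.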
# ALDH1A1 inh = inhibitors of human aldehyde dehydrogenase 1A1 | Purified ALDH1A1, NADH fluorescence, propionaldehyde substrate | P00352 | 220,000 tested, 7.3% active | Potency, µM (series often up to 75.3 µM), for inactives: at the top dose activity, negative = inhibition, most hits filed as inhibitors;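 also: potency is read from the fitted curve at half-maximal effect; plate controls were no enzyme wells and a reference inhibitor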
# 12-hLO inh = inhibitors of human 12-lipoxygenase (ALOX12); 150,000 tested, 0.12% active; Potency, µM (titrated, usually from 57.1 µM), for the others: at the highest dose activity change, negative = inhibition, most hits filed as inhibitors; P18054; purified 12-hLO, xylenol orange hydroperoxide absorbance; active = well fitted curve in the direction sought with a large enough effect; inconclusive = small, poorly fitted or top-dose-only effect, or another doubt; inactive = no such curve, though single readings can be large; an effect the other way counts as inactive or inconclusive; also: potency is read from the fitted curve at half-maximal effect; nearly all actives have a fitted effect of over 55% in size
# Target sequence (P18054 whole entry, looked up): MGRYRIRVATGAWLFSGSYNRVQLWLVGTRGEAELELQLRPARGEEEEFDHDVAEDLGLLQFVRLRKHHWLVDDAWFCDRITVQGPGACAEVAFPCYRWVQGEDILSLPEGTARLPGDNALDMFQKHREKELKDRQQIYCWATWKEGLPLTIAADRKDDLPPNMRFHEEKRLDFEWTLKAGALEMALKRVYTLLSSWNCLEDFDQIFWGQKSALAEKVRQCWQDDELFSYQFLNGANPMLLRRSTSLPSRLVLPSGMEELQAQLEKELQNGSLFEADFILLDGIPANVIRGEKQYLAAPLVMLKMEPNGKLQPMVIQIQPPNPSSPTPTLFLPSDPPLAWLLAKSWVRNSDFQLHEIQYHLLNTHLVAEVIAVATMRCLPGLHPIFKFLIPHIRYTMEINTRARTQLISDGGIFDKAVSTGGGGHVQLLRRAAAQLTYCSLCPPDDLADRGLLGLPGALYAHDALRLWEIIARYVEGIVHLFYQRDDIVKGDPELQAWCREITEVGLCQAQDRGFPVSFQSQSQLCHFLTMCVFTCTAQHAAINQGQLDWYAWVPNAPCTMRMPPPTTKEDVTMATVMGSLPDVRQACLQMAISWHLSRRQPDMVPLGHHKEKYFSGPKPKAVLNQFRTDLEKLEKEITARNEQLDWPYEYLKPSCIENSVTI
#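 Hydroperoxide output read as Fe(III)-xylenol orange absorbance, 573-to-405 nm ratio, after 30 min reaction with 40 uM arachidonic acid. Enzyme: 150 nM purified human 12hLO, 15 min compound preincubation; 25 mM Hepes pH 7.0, room temperature.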
# * marks the source's active call; other numbers are inactive results; ? = inconclusive; / = no result given; [ ] = another dose, or the depositor's remark. Unless noted, calls follow the shape of the dose curve; as a rule, active = well fitted inhibition curve with a large enough effect (not every such curve was filed as active); inconclusive = small, poorly fitted or top-dose-only effect, or another doubt; inactive = no such curve, though single readings can be large or run the other way. Unless noted, % is scaled to controls: 0 for no effect and ±100 for the full control effect.
SMILES,IMPase inh,PNC assembly inh,HPGD inh,IMPase Li cell,ALDH1A1 inh,12-hLO inh
CC(C)(C)NC(=O)c1cccc(NC(=O)c2ccco2)c1,0,-100*,-10%,1%,6%,-3%
O=C(c1cnc2n(c1=O)CCS2)N(c1ccccc1)C1CCCCC1,-6,-106*,-10%,3%[38.3 µM],3%,-4%
Cc1noc(C)c1C(=O)N1CCC2(CCCN(C(c3ccccc3)c3ccccc3)C2)CC1,/,/,-9%,13%,-1%,-3%
COc1ccccc1NC(=O)CCN1C(=O)c2ccccc2S1(=O)=O,/,/,/,-1%,-9%,/
c1ccc(-c2nn3c(C4CCCCC4)nnc3s2)nc1,-2,23,-24%,2%[38.3 µM],?,2%
CC(CO)(CO)Nc1ncnc2ccccc12,/,/,-2%,-5%,17%[13.5 µM],2%[11.4 µM]
N#CCC(=O)N1CCN(C=O)CC1,/,/,/,16%,2%,/
COC(=O)c1ccc(C2C(C(=O)c3cc4ccccc4o3)=C(O)C(=O)N2CCCN(C)C)cc1 (stereo not given),-28,?,-17%,?,?,7%
CCN1C(=O)c2ccc(C(=O)NCc3ccccc3)cc2C1=O,6,-2,-19%,18%[38.3 µM],4.5µM*,1%
CCCCCCSc1nnc2[nH]c(=O)cc(N)n12,/,13,11µM*,4%,3%,4%
CCSc1nc2c(c(-c3ccc(C)o3)c1C#N)CCCC2,3,-100*,?,7%,?,-2%
Cc1cc(NC(=O)CSC2=NCCS2)no1,2,-109*,0%,18%[38.3 µM],-6%,4%
O=C(Nc1cccnc1)c1ccc(Oc2ccccc2)cc1,-2,?,-2%,25%[38.3 µM],4%,1%
c1ccc2c(c1)nnn2Cc1nnc2sc(-c3ccncc3)nn12,-3,-14,18µM*,-16%[38.3 µM],?,-2%
CCOC(=O)N/N=C1/C[C@@H](O)[C@@H](O)[C@@H]2[C@@H]3C(=O)N(C[C@@H]4CCCO4)C(=O)[C@H]3CC[C@H]12,/,/,/,/,1%[13.5 µM],/
Cc1oc(-c2cccc3ccccc23)nc1CN1CCN(c2ncnc3ccccc23)CC1,/,/,/,24%,?,/
Cc1ccc(C(c2nnnn2Cc2cccs2)N2CCN(Cc3ccc4c(c3)OCO4)CC2)cc1 (stereo not given),11,-27,-15%,39%[38.3 µM],10µM*,-21%
COC(=O)[C@@]1(Cc2ccccc2)[C@H]2c3cc(C(=O)N(C)C)n(Cc4ccc(S(C)(=O)=O)cc4)c3C[C@H]2CN1C(=O)c1ccccc1,/,/,-9%,14%,-9%,-3%
Cc1c(C(=O)N2CCCC2)sc(NC(=O)c2ccccc2)c1C#N,-4,21,?,-3%,2%,2%
O=C(Nc1ccccc1Br)C1CC(=O)N(c2ccc3c4c(cccc24)CC3)C1 (stereo not given),/,47,-15%,4%,20µM*,0%
CC(C)CN(CC(C)C)C1=N/C(=C\c2ccco2)C(=O)N1c1ccccc1,5,49,?,13%[38.3 µM],13µM*,-14%
O=C(c1ccc(N2CCC3(CC2)OCCO3)c([N+](=O)[O-])c1)N1CCOCC1,/,/,/,2%,-7%,/
COc1ccccc1CNc1nc(-c2cccnc2)nc2ccccc12,/,/,/,6%,?,/
CC(=O)N1CC=CC1(C)C(=O)NCC1CC1 (stereo not given),/,/,?,-4%,?,-2%
Cc1ccccc1-c1nnc(CN2CCN(c3cc(Cl)ccc3C)CC2)o1,2,/,/,/,/,/
SMILES,IMPase inh,PNC assembly inh,HPGD inh,IMPase Li cell,ALDH1A1 inh,12-hLO inh
COc1ccc([C@@H](C)c2cc3c(cc2O)OCO3)cc1,/,/,-9%,2%,3%[13.5 µM],-13%[11.4 µM]
Cc1ccc(C)n1-n1cnc2sc(-c3ccccc3)cc2c1=O,15,4,28µM*,9%[38.3 µM],?,5%
Cc1nc(NCCc2ccccc2)c(C#N)c(C)c1[N+](=O)[O-],-7,12,-24%,-5%,-6%,-4%
CN(C)S(=O)(=O)c1ccc(NC(=S)NC(=O)c2ccc(Br)o2)cc1,/,/,/,11%,13µM*,/
Cc1ccc(NCCC(=O)c2ccccc2)cc1Cl,/,/,/,0%,3.2µM*,/
COc1ccc(S(=O)(=O)N2CCOCC2)cc1NC(=O)c1cc2c(s1)CCCC2,5,-1,?,7%,4µM*,5%
CCOc1ccc(N2C(=O)CN(O)C=C3N=c4ccccc4=C32)cc1,/,/,/,?,10µM*,/
Cc1c(C(C)(C)C)c(C=S)n2ccccc12,-6,9,-14%,26%[38.3 µM],22µM*,-18%
Oc1c(Cl)cc(Cl)c2c1NCCC2,17,17,-10%,-3%,5µM*,?
CC(C)[C@@H](CC(=O)N[C@@H]1CCNC[C@H]1C(=O)N[C@H](CC(=O)N[C@@H](CCC(=O)O)CC(=O)O)Cc1ccccc1)NC(=O)C[C@H](Cc1c[nH]c2ccccc12)NC(=O)[C@@H]1CNCC[C@H]1N,/,/,-6%,13%,4%,1%
O=c1cc(-c2cccc(F)c2)[nH]c2cc(F)ccc12,/,/,-9%,7%,18%[120 µM],-2%[0.00818 µM]
Cc1cc(C)cc(NC(=O)Cn2c(C(F)(F)F)nc3ccccc32)c1,4,/,/,/,/,/
CC1CC(C)CN(C(=O)/C=C/c2ccc([N+](=O)[O-])s2)C1 (stereo not given),/,/,/,?,2.8µM*,/
CCCCOc1ccc(/C=C/C(=O)OCC(=O)NC(=O)NCC(C)C)cc1OCC,2,-112*,?,-7%,?,6%
c1ccc(Cn2c(Sc3nnnn3-c3ccccc3)nnc2-c2ccccc2)cc1,-2,?,-21%,30%[38.3 µM],?,1%
CCOC(=O)C1CCN(c2c(N3CCN(c4ccccc4OC)CC3)c(=O)c2=O)CC1,-3,-82*,?,6%,1%,2%
O=C(/C=C/c1ccnc2ccccc12)c1cccs1,/,/,/,22%,28µM*,/
CC(C)C1NC2(C(=O)c3ccccc3C2=O)C2C(=O)N(c3ccc(F)cc3)C(=O)C12 (stereo not given),-4,29,32µM*,-18%[38.3 µM],1.3µM*,-5%
CC(=O)OC[C@@H]1O[C@H](C/C=N\O[C@@H](C)CN2CCCCc3nc(C)c(C)cc32)C=C[C@@H]1OC(C)=O,/,/,/,/,-8%[13.5 µM],/
COc1ccc(-c2cc(=O)oc3c(C)c(OCc4nn[nH]n4)ccc23)cc1,-14,19,?,10%[38.3 µM],?,-6%
O=C(Nc1ccc(Br)cc1)c1cccc(C(=O)Nc2ccc(Br)cc2)c1,-1,/,/,/,/,/
COc1cccc(NC(=O)C2CCCN(S(=O)(=O)c3cccc4nonc34)C2)c1 (stereo not given),4,/,/,-2%,1%,/
O=c1cc(CNc2cc(Cl)ccc2Cl)nc2sccn12,/,-113*,-27%,-3%,5%,-1%
